# Measured values published in the supplement of paper PMC10681739.
# Legend:
# ETS1 [1] = biological target: T1, ETS1 (UniProt P14921); assay: ETS1 binding intensity (PBM fluorescence), ETS1 alone (arbitrary fluorescence units); higher = stronger binding; details: ETS1 concentration 1 nM; RUNX1 concentration 0 nM
# T1 sequence: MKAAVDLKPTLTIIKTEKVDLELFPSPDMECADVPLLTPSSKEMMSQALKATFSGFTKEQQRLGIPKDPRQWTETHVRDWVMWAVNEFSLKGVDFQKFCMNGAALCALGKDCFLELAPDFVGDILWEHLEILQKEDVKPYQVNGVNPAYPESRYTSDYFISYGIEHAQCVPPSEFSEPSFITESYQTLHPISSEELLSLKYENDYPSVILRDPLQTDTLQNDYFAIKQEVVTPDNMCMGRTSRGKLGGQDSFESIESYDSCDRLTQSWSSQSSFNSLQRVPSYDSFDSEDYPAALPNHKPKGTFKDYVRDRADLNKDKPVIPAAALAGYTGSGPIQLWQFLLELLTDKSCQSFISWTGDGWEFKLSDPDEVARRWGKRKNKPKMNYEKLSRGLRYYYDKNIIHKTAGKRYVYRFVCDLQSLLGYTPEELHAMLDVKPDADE
# RUNX1 [2] = biological target: RUNX1 (UniProt Q01196); assay: RUNX1 binding intensity (PBM fluorescence), RUNX1 alone (arbitrary fluorescence units); higher = stronger binding; details: RUNX1 concentration 2 nM; ETS1 concentration 0 nM
# Description: (§1)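 Cooperative gcPBM on 36-bp genomic probes with neighbouring ETS1 and RUNX1 sites. Recombinant human RUNX1 (2 nM) was incubated alone or with ETS1 (25 nM) and detected with anti-RUNX1 antibody plus Alexa488 secondary. Values are medians over 4 replicate spots; the RUNX1+ETS1 data were normalised to the RUNX1-only data. The probes sit in constant array flanks that are not printed.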
# ETS1 [3] = biological target: T1, ETS1; assay: ETS1 binding intensity (PBM fluorescence) in presence of RUNX1, normalised to ETS1-only experiment (arbitrary fluorescence units); higher = stronger binding; details: ETS1 concentration 1 nM; RUNX1 concentration 25 nM
# RUNX1 [4] = biological target: RUNX1 (UniProt Q01196); assay: RUNX1 binding intensity (PBM fluorescence) in presence of ETS1, normalised to RUNX1-only experiment (arbitrary fluorescence units); higher = stronger binding; details: RUNX1 concentration 2 nM; ETS1 concentration 25 nM
# Description: as §1
# 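Throughout, for RUNX1 binding intensity (PBM fluorescence) in presence of ETS1, normalised to RUNX1-only experiment: Full-length recombinant human ETS1 or RUNX1 bound to double-stranded 36-bp genomic probes on microarrays, detected by protein-specific primary antibody and Alexa488 secondary, spot fluorescence as median of four replicate spots.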
# 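Throughout, for RUNX1 binding intensity (PBM fluorescence), RUNX1 alone: Full-length recombinant human RUNX1 bound to double-stranded 36-bp genomic probes on a high-density microarray, scored as Alexa488 fluorescence per spot via anti-RUNX1 antibody, median of four replicate spots.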
# RUNX1, sequence (Q01196 whole entry): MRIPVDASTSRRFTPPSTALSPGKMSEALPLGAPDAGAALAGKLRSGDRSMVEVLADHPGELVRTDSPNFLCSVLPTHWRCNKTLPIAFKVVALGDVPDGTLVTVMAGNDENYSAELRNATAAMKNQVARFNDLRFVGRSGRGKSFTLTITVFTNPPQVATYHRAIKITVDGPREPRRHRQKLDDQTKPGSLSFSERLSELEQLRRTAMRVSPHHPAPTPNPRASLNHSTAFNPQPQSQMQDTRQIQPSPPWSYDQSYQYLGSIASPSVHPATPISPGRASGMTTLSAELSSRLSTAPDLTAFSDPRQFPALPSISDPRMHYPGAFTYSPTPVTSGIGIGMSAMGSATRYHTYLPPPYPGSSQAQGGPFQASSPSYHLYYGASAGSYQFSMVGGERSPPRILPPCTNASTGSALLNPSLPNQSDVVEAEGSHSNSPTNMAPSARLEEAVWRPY
Sequence,ETS1 binding intensity (ETS1 [1]),RUNX1 binding intensity (RUNX1 [2]),ETS1 binding intensity (ETS1 [3]),RUNX1 binding intensity (RUNX1 [4])
TCTGGGACAGGAAAGACTTGTGGTTACTGCTGTTGA,808,1390,4470,3160
ACCAGCCCAGGAAGCATCTGCGGTTCAAGTGGCCAC,452,1130,1470,1750
GGGCCCTTCCTGTGGCGCCTGCCGAGCTGTGGTTGG,388,716,496,1380
GCCCAGGAAGTGGGTACAAAATGAGCCACAAGACCT,616,768,839,1610
CAGAGAGCGGACTTCCGCGACGCGGGTAAGCCGGGC,498,670,368,894
AGTACGATGGGAGGAAGTGGTTTGTAAGAGGAGGAC,1740,640,3390,1490
TCCTCCATGCAGGAAAACCTCTGTGGTCTGGGAGCT,438,867,1230,862
CAGAACGGTCCCCGGAACACTGCGGTTCCCGCCTGG,357,1040,895,889
TTGGAAACAGACAGGAAGCCACAGGCAGTAAACATT,3300,753,3670,978
GTGGCCTCTTCAACAGGAAACCACAATATTTTTGTT,4610,1410,10500,2710
TGGGGACAGGAAATGTTTACTGCCTGTGGCTTGCTG,3340,705,4240,981
TAAATGTTTCCTAAAAGCTCTTTCATAAACCACAGT,390,970,669,884
TCTCGTCCGGTCCTTGCTCCCCCTCCCCGCAGCGCT,637,1090,790,1980
TGTCTCATTTCCTGTAGGTAACAGGCACCACAATAG,1550,968,1470,1780
ACAAGAGGAAGTGAGTCTACCCATGATGCGGTCACA,707,891,4460,1440
CACCTCAGCTTCCTGTGTAGCTGGGACCACAGGCAT,687,827,888,1560
TCATTCTCTGATAAAGGAAGTGGTTACAGCACAATT,2910,822,10200,1270
GAAGAGAAAGGAAACGGCTCGCGGTTTCTGGGGTTC,822,738,3150,1280
CCACGTAAAGGCGGAAGCGGTTGAGTGGACGCCATC,3090,708,4150,1640
GGCAGGAAAGAGCTGATGCATTTCAACCGCAGCCTG,520,1110,2430,1040
CCGCCGCGACACTTCCGGCGGCCACCACAGGGTATT,2700,727,3020,2500

Sequence,ETS1 binding intensity (ETS1 [1]),RUNX1 binding intensity (RUNX1 [2]),ETS1 binding intensity (ETS1 [3]),RUNX1 binding intensity (RUNX1 [4])
TATGGCGGGCAGGAAGTGCGGGTGCGCGCCTGCGCA,4640,642,5650,1360
CCTGGGGGGCCGGAAGCCCCGCTGCGGCCCCAGCCC,3060,737,2480,1130
GCGACCCGACCCGGCGGAAACCACCTCGACAGCCTC,915,953,1000,941
ACCCCGGAAGTGTGGGCGCGGCTGCGGTTTAACCCG,2640,2220,15900,8200
CGGGACCTGTTTCCTTGGGAACCACAAGATAAGACC,407,709,520,892
AGCACCCGGAAGTCGGAGCTGCGCACGCACCGCGGG,2180,751,1910,1210
GTGAGTCACTTCCTGACCATGTGGGTTTTTGGTACG,568,823,937,2090
GCCCGGAAGCGCGACGCTGGAGCTGCGGGGTTACCA,773,662,887,882
TATGGGGCCGGAAGCCATTCACCACAAACACTGTGT,2430,953,9050,3610
TTTATCATGAATGCAGGATGTGGGCAAACTCGCATC,2340,749,6100,1060
CAGCTAGCCGGAAGAAGCTGCGGCGACAGCGTCCTG,1690,759,2110,1020
GTCCTCCACTATTGTTTCCGGCCGCAGCAGAGGCGG,1870,1070,2090,2170
TTTCTGACTTCCTGTGTGCTTCAGAAACCTCAATGA,2020,830,2570,2110
TCTTGCCCGGGTCGGAAATGGTGGTCACGAGCGCTT,1110,772,1600,991
TCCAGCGGAAGGGGGCATCTTTGCGGCAGAGGCAGC,470,764,431,979
AGAGACAGCGGGCGGAAACCGCAGAAAAAGTTGAAA,1640,8270,3260,14200
GCCCCAGCGTTTCCTCTTACCCACAATGCCCCGCCC,794,1510,869,2330
GCCGTGGGTACGACCGGAAGCCGCAGGTGGGTGAAG,18000,772,35000,1540
TATTCTTCCTGTACTTAAGCTTGCTGGTGTGGTTTC,397,868,492,1560
TGGCAGCCACATCCTGCCTGTGGCTAGGTCAACCCA,1220,794,1290,3730
TCAGGGGTGGGAGGAAGTGGTTAGGATCAGCCTGGG,1910,776,3120,2680

Sequence,ETS1 binding intensity (ETS1 [1]),RUNX1 binding intensity (RUNX1 [2]),ETS1 binding intensity (ETS1 [3]),RUNX1 binding intensity (RUNX1 [4])
GCCTGCAGCTTCTTCCTGTGGCTTCTGCATCTCAGG,4420,783,3930,1320
CCAACGAGCACTTCCGCTTCCCGCAGCTCCAGCGGC,2400,914,4270,2650
TTCTTCCGGCAACTGCTGCTGAGGCTGCGGTGGCGG,455,799,899,2050
TGAGGAGAGCGAGGAAGTGGTTTTCTCTTCGCACAG,691,746,1080,948
GCCTGTGGAGTTGCAGGATGTGGTTGGCGAAAAGAA,2130,905,7880,1360
TGCAGTCTCAACTTCCTGCGGTCAAGTGATCCTTCA,654,3750,1410,6540
GCCCAGGCAGGAAGCCAGGCGCCCACAGGTTGGCAG,990,643,1090,923
GGACTTCCTGAAGCCAGATCGGTTTACCACAGTCAG,413,634,599,1860
AGCGCCCCATCCCGCGGATGTGGTAAAGCTTCGCGC,658,788,4400,1570
TTTGTCATATCAACAGGATGTGGTTCTCCCCTGGTT,6920,905,10700,1530
CCAAAAACCCCAGGAGGATGTGGTGAGGAGGGAAGG,1110,831,2590,1040
GCTGCCGGAAAAGGCGCCGAGGTAACCGCCTCACTT,479,903,496,1020
CTCTTCCTGCCTGTCCGTGGCTGGTGTGGTTTGCGT,457,958,616,2670
GACCTGCCTTCCGGCCTCCGTCACATGACCGCACAG,556,1110,1210,2000
TTGAGGGGAAGGGGAGGAAGTGGTCATTGGAACTTG,2530,776,3150,990
AAAGTAGGTCCGGTCCGCGGGTGCGGTCGGGCATGC,427,686,545,878
TACCTACATCCTGCCACCACCCGAGGGGACCGCAAG,496,1050,974,2810
TGCACCCGCCACTTCCGCATCGAACCGCCGCTTCAA,1100,1030,1140,3470
ACACAAACAGGAAGTGTTTGTGGTCCCTGCCTTTAG,7210,748,14500,1590
GGGGCTGTGCTTCCGGCTGTTTGTGCGGTTTTGTGC,1650,1520,6750,4340
GACACCCCACACCGGAAACCTCAGACAGTCCTCAGC,4120,1170,4680,2900

Sequence,ETS1 binding intensity (ETS1 [1]),RUNX1 binding intensity (RUNX1 [2]),ETS1 binding intensity (ETS1 [3]),RUNX1 binding intensity (RUNX1 [4])
CCCCGGGAAGGGAAGTTTGTGGCGGAGGAGGTTCGT,592,805,589,934
AGGACCTAACACTCAGGAAGTGGTCAACCTTGCTGC,2760,897,3710,1420
ACAGATACAGCCTCAGGAAGTGGTTTTGTATCTCTG,3200,682,6160,1070
TACACTCCCACATCCGCTGCGGCGCAACTCACAACA,969,1020,1260,6980
TGTCCGCACCCCACTTCCGCCCCGCAGAGGGCAACG,2960,890,3480,3130
ACCATATCCTGAGAATGAACCATGTGGTGGATGCAC,519,795,487,1270
CTAACAGCAGGAAGTGCTTGGTGGTTTAGCACCTCA,2990,664,7150,1180
TAGACTAACAGGGGAGGAAGTGGGTTGCAAGCCGTG,2030,683,2740,868
TTCAACAAGGTTTTCCTGTGGTTACCCCATGCTTTG,364,1040,451,1680
CGGCCTCTTCCGGTCACCTGGCCCGTCGCGGTCCCG,1800,1040,1520,2290
CGGGACTTCCTGTCTTCCCTGTTGCGGAGCTCTGAA,1720,780,1830,2000
TGCAGTCGTGAAAAAGGAAGTGGTTAAAGTGGATAC,2880,836,9240,1520
TGATTAAAAACAGGATGTGGGTGAATAGTCATGCAT,4810,759,7580,2490
ATTACAGGAAGTATGTCCTCCTCTGCCTAACCACTG,2270,831,2210,1270
GTATGGGAAGTGATCTGGCTGCAAACCGCAAGAGAG,549,4520,2730,7290
GGCCCAGGAAAGAGGCAGGGGTGCGGTTTCCCTCCG,394,1060,761,1480
TGTCTCTGCCGCCGGAAACCGCGCCGTAGATCATGC,5360,945,7800,1420
CTGAGTGAGACAGGATGTGGGCAGACCTCTAACACA,5110,733,11000,3230
